Results on 17 compounds are retold here after ChEMBL document CHEMBL1961873, “Compounds: GSK PKIS; Assays: Nanosyn kinase panel” (2012).

The target of assay [1] is Rho-associated protein kinase 1 (Homo sapiens) (UniProt Q13464). Conditions: at 1 µM.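 Note: reported values are mean percent inhibition of ROCK1.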
In assay [2] the target is Rho-associated protein kinase 2 (Homo sapiens) (UniProt O75116). Conditions: at 0.1 µM.
For assay [3] the target is unchanged. Conditions: at 1 µM.
The target of assay [4] is Ribosomal protein S6 kinase alpha-1 (Homo sapiens) (UniProt Q15418). As to conditions: at 0.1 µM.
The target is the same in assay [5]. As to conditions: at 1 µM.
Assay [6] addresses Ribosomal protein S6 kinase alpha-3 (Homo sapiens) (UniProt P51812). Conditions: at 0.1 µM.
Assay [7] shares this target. As to conditions: at 1 µM.
The target in assay [8] is Ribosomal protein S6 kinase alpha-2 (Homo sapiens) (UniProt Q15349). As to conditions: at 0.1 µM.
The target is the same in assay [9]. Conditions: at 1 µM.
The target in assay [10] is Ribosomal protein S6 kinase alpha-6 (Homo sapiens) (UniProt Q9UK32). As to conditions: at 0.1 µM.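 Note: reported value is the mean inhibition of RSK4, from the GSK PKIS kinase inhibitor screen.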

Sequence of Rho-associated protein kinase 1 (Homo sapiens) (Q13464 2-1354 limits assumed): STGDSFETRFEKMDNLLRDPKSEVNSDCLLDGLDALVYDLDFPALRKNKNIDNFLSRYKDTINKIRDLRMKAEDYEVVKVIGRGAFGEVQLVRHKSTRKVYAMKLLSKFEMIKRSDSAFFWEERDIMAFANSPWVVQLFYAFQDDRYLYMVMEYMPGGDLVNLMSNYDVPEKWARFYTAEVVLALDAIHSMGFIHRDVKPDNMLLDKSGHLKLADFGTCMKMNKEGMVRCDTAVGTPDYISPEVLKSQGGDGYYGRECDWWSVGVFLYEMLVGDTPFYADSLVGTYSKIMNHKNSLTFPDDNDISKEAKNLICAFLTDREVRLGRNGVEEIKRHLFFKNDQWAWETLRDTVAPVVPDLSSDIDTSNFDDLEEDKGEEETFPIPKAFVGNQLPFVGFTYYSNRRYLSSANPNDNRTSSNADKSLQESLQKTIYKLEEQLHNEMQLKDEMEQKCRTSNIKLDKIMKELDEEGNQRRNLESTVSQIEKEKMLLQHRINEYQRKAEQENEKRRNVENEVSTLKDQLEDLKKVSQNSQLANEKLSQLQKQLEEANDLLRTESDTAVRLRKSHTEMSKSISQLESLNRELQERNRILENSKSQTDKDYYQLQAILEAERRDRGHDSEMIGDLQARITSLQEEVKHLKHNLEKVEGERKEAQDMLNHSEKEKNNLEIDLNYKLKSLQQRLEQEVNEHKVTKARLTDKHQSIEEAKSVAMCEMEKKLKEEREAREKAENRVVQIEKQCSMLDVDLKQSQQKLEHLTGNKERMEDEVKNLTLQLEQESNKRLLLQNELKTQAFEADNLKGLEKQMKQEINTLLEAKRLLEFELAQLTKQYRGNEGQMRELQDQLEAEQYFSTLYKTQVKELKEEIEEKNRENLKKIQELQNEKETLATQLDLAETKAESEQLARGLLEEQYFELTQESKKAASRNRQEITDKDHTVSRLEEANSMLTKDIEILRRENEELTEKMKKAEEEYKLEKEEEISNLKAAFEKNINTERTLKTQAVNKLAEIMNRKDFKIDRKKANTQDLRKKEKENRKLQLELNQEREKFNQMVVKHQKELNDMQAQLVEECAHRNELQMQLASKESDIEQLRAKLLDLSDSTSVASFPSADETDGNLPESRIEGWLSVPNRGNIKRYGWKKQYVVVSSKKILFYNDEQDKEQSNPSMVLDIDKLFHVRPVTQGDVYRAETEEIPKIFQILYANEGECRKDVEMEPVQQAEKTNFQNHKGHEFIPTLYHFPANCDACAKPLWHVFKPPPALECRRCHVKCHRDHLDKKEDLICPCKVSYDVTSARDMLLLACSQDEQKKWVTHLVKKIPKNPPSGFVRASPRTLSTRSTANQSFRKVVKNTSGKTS
Sequence of Ribosomal protein S6 kinase alpha-2 (Homo sapiens) (Q15349 whole entry): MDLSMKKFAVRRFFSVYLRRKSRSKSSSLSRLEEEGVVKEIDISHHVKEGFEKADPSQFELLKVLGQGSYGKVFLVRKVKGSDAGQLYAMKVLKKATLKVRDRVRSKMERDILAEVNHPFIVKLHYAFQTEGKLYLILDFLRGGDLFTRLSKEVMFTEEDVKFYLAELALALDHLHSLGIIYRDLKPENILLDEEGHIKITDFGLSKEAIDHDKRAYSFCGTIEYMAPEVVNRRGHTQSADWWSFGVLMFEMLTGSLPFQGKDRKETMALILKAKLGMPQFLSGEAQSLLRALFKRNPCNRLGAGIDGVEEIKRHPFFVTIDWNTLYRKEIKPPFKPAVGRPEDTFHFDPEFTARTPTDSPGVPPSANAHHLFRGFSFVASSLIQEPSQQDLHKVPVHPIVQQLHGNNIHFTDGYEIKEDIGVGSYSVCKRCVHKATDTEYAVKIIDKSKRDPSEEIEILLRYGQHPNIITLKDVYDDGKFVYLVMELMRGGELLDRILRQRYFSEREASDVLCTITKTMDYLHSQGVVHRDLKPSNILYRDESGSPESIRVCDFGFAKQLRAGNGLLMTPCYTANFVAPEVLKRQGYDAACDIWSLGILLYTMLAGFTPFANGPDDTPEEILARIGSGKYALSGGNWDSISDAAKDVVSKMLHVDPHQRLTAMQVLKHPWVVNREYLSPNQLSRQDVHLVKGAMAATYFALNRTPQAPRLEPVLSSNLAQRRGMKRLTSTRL
Sequence of Rho-associated protein kinase 2 (Homo sapiens) (O75116 whole entry, looked up): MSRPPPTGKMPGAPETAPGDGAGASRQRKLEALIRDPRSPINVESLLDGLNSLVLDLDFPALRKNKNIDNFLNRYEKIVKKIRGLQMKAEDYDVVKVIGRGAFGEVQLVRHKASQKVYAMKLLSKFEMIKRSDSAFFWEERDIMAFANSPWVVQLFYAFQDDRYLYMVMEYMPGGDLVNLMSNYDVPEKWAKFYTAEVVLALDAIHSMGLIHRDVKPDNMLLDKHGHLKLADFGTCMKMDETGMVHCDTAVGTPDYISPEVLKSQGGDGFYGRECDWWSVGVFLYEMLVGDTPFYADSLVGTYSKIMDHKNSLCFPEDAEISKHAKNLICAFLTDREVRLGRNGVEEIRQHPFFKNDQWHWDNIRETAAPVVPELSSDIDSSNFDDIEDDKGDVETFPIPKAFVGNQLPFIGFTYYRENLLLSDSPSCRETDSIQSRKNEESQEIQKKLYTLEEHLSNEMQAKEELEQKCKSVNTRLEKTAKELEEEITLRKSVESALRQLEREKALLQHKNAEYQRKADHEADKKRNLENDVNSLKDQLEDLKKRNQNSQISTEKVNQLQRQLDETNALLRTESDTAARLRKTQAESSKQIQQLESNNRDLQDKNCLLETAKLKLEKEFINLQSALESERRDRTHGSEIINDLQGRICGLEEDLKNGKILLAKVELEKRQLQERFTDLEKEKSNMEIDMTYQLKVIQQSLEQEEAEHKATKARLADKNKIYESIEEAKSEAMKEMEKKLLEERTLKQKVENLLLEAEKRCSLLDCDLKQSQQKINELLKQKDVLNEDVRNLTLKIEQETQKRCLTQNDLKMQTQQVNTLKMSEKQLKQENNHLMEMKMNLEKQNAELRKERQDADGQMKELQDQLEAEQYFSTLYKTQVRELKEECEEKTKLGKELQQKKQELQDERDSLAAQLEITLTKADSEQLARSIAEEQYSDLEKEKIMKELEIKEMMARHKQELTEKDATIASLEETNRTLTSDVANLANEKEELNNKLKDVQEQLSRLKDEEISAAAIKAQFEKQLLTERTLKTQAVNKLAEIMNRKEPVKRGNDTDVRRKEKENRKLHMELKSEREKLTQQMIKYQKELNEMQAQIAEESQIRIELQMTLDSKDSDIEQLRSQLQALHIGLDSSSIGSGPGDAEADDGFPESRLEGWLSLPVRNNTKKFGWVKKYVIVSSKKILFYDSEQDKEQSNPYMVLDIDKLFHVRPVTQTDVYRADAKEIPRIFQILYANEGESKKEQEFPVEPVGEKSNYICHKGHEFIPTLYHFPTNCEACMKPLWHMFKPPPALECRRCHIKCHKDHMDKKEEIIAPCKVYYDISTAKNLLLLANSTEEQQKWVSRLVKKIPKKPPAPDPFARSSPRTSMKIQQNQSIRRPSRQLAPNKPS
Sequence of Ribosomal protein S6 kinase alpha-1 (Homo sapiens) (Q15418 whole entry): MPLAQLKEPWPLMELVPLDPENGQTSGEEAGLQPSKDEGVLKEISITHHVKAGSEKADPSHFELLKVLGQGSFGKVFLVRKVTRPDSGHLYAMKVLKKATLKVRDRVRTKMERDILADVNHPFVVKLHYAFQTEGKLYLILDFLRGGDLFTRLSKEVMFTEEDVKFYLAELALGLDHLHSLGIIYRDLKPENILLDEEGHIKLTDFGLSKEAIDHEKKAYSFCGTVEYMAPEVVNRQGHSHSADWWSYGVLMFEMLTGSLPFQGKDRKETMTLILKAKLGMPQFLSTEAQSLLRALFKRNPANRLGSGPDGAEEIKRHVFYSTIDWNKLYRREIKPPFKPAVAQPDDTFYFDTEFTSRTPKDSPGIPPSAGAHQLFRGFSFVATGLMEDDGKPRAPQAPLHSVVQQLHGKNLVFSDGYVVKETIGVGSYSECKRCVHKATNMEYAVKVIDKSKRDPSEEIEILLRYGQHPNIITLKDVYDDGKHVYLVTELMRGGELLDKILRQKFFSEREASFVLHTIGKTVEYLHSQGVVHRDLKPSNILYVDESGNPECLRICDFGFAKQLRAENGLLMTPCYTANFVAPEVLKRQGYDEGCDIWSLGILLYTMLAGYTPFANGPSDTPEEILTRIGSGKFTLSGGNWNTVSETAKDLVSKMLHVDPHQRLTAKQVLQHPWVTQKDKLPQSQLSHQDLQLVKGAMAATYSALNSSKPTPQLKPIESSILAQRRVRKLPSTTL
Sequence of Ribosomal protein S6 kinase alpha-3 (Homo sapiens) (P51812 whole entry): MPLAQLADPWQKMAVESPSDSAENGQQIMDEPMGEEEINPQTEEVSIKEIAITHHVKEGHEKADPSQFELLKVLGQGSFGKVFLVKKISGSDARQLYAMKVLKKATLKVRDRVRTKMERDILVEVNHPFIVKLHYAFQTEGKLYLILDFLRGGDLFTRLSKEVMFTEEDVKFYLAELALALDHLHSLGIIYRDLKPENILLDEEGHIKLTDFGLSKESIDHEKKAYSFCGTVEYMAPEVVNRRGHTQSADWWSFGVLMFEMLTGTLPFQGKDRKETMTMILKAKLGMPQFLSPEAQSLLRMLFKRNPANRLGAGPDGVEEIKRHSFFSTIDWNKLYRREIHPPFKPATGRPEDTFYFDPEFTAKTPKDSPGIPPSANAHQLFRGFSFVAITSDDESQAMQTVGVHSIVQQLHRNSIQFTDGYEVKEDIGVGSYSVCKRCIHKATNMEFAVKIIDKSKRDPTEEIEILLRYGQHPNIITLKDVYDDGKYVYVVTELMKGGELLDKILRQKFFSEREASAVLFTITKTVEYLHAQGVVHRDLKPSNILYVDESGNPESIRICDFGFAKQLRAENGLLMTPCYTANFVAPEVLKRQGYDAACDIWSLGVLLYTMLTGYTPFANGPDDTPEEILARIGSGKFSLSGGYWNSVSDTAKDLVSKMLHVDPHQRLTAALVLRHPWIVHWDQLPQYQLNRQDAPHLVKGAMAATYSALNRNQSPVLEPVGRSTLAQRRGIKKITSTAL

Usually inhibition stands for the relative decrease from the control value, in per cent. Regarding `Fc1ccc(-c2ncn(CCCN3CCOCC3)c2-c2ccncc2)cc1`, the inhibition was -0.82% in assay [1]; 0.06% in [2]; -4.4% in assay [3]; -1.49% in [4]; -3.25% in assay [5]; 0.33% in assay [6]. Further, the inhibition is -0.73% in [7], 0.61% in [8], -0.22% in assay [9] and 0.43% in [10].

`COc1cc(Nc2ncc3c(C)nc(-c4cccc(Oc5ccccc5)c4)n3n2)cc(OC)c1OC`: the inhibition in [1] is 1.17%; in assay [2], 0.99%; in assay [3], -0.91%; in assay [4], 1.56%; in [5] it was 7.14%; in assay [6], 0.9%. The inhibition in assay [7] turned out to be 8.61%; in [8], 2.77%; in assay [9], 14.4%; in assay [10], 2.59%.

For the compound `CCC(=O)Nc1ccc(C)c(-c2ccc(C(=O)NCC3CC3)cc2)c1`, the inhibition in [1] came out at 4.2%; in [2], 2.63%; in [3], 3.64%; in assay [4], 0.56%; in assay [5], 0.53%; in assay [6] it was 0.82%. For the same compound, the inhibition in assay [7] stood at 0.79%; in [8], 1.75%; in assay [9] it was 2.09%; in assay [10] it was 0.01%.

For the compound `O=C(Nc1n[nH]c2nc(-c3ccco3)ccc12)C1CC1`, the inhibition in [1] is 3.74%; in assay [2], 1.89%; in assay [3], 3%; in [4], 0.92%; in assay [5], 0.86%; in assay [6], -0.05%. For the same compound, the inhibition in assay [7] was 0.78%; in [8], 0.54%; in assay [9] it was 1.46%; in [10], 0.59%.

Consider `CN(C)CCCNc1nccc(-c2c(-c3ccc(F)cc3)nn3cc(C(F)(F)F)ccc23)n1`, for which the inhibition came to 1.8% in assay [1]; 1.71% in assay [2]; 3.88% in assay [3]; 2.04% in [4]; 4.02% in assay [5]; 0.68% in assay [6]. Also, the inhibition in [7] was determined as 2.23%; in assay [8], 1.91%; in assay [9], 3.08%; in assay [10] it was 0.86%.

Consider `Cc1nnc(-c2ccc(C)c(-c3ccc(C(=O)NCc4ccc(Cl)cc4)cc3)c2)o1`, for which the inhibition in assay [1] was 2.48%; in assay [2] it was 3.86%; in [3], 5.72%; in assay [4] it was 2.78%; in assay [5], 2.72%; in assay [6], 2%. For the same compound, the inhibition in [7] is 2.89%; in assay [8], 3.07%; in [9], 3.77%; in assay [10], 1.59%.

As for `CS(=O)(=O)CCNCc1cc(-c2cc3c(Nc4ccc(OCc5cccc(F)c5)c(Cl)c4)ncnc3s2)cs1`, the inhibition in assay [1] is 4.5%; in assay [2] it was 3.92%; in [3], 5.77%; in assay [4], -0.03%; in [5], 1.94%; in assay [6], 1.24%. Moreover, the inhibition in [7] was determined as 1.57%; in assay [8] it was 3.28%; in assay [9], 2.95%; in assay [10], 0.77%.

In the case of `NC(=O)c1cc(-c2ccncc2)cc(-c2ccccc2)c1N`, the inhibition in assay [1] is 6.72%; in assay [2], 3.44%; in assay [3], 9.1%; in [4], 1.01%; in [5], -1.21%; in [6], 1.46%. The inhibition in assay [7] was found to be 1.47%; in assay [8], 3.07%; in assay [9] it was 2.57%; in [10], 2.79%.

Turning to `NS(=O)(=O)c1ccc(N/N=C2\C(=O)Nc3ccc(-c4cnco4)cc32)cc1`, the inhibition is 37.6% in assay [1]; 16.3% in [2]; 58.3% in assay [3]; -0.32% in [4]; 3.8% in assay [5]; -1% in assay [6]. Further, the inhibition is 2.65% in assay [7], 1.5% in assay [8], 7.28% in assay [9] and 0.03% in [10].

`O=C(NCC1CC1)c1ccc(-c2cccc(C(=O)NC3CC3)c2)cc1`: the inhibition in [1] was 2.85%; in assay [2] it was 2.43%; in [3] it was 1.11%; in [4], -0.06%; in assay [5], 0.15%; in assay [6], 0.89%. Further, the inhibition in assay [7] was -1.16%; in assay [8], 0.67%; in assay [9], 0.58%; in [10] it was 0.55%.

As for `COc1ccc2ncn(-c3cc(O[C@H](C)c4ccccc4Cl)c(C(N)=O)s3)c2c1`, the inhibition in assay [1] was 2.68%; in [2] it was 1.42%; in assay [3], 2.59%; in assay [4], -0.02%; in assay [5], 0.44%; in [6], -1.13%. The inhibition is -0.23% in assay [7], 1.47% in assay [8], 1.88% in assay [9] and 0.03% in [10].

On to `O=C1Nc2ccc(I)cc2C1=Cc1cc(Br)c(O)c(Br)c1`, for which the inhibition was 2.32% in assay [1]; 2.42% in assay [2]; 4.03% in assay [3]; 0.5% in [4]; 2.27% in [5]; 1.27% in [6]. Further, the inhibition in assay [7] came out at 1.7%; in [8], 2.5%; in [9], 3.82%; in [10], 1.37%.

`COc1cc2ncn(-c3cc(OCc4cccs4)c(C(N)=O)s3)c2cc1OC`: the inhibition in [1] was 2.63%; in assay [2] it was 3.91%; in assay [3], 11.3%; in assay [4], 4.14%; in assay [5] it was 12.6%; in assay [6], 3.71%. For the same compound, the inhibition in assay [7] is 11.8%; in assay [8], 2.98%; in assay [9], 9.31%; in [10], 1.53%.

Consider `O=C(Nc1ccc(Oc2ccc3[nH]c(NC(=O)c4ccccc4)nc3c2)cc1)Nc1cc(C(F)(F)F)ccc1F`, for which the inhibition in [1] was 6.36%; in assay [2] it was 3.35%; in assay [3], 8.83%; in assay [4], 1.17%; in [5], 5.03%; in assay [6], 0.81%. Besides, the inhibition in assay [7] is 1.47%; in [8] it was 3.12%; in assay [9] it was 20.5%; in [10], 1.69%.

For the compound `O=C(Nc1n[nH]c2cc(-c3ccccc3)ccc12)C1CC1`, the inhibition in [1] was 1.05%; in assay [2], 2.59%; in assay [3], 0.78%; in assay [4], 0.84%; in assay [5], 1.81%; in assay [6], 1.2%. Moreover, the inhibition in assay [7] worked out at 0.07%; in assay [8], 3.06%; in assay [9], 3.36%; in [10], 3%.

As to `C[C@@H](Oc1cc(-n2cnc3ccc(OC4CCN(C)CC4)cc32)sc1C(N)=O)c1ccccc1Cl`, the inhibition in assay [1] is 5.39%; in assay [2], 1.57%; in [3], 5.08%; in [4], 2.3%; in [5], 12.4%; in assay [6], 3.29%. For the same compound, the inhibition in assay [7] was found to be 21.8%; in [8], 4.54%; in assay [9] it was 20.2%; in assay [10], 7.23%.

`COc1cc(C)c(N(C)C(=O)CN(C)C)cc1Nc1nc(Nc2cccc(F)c2C(N)=O)c2cc[nH]c2n1`: the inhibition in [1] is 1.48%; in assay [2], 0.89%; in assay [3] it was -0.53%; in [4], 1.17%; in [5] it was 3.02%; in assay [6], 1.14%. Besides, the inhibition in [7] came out at 1.43%; in assay [8], 1.84%; in assay [9], 2.69%; in assay [10] it was 1.67%.
